High-throughput results: PubChem BioAssay, National Center for Advancing Translational Sciences (NCATS)
HP1b binding inh: inhibitors of HP1-beta chromodomain binding to methylated histone tails | AID 540317 | AlphaScreen HP1-beta / biotin-H3K9me3 peptide binding | 0.56% of 390,000 active | Potency, µM (top dose mostly 114 µM), hits mostly inhibitors; also: nearly all actives have a fitted effect of over 70% in size
Target sequence (P83916 whole entry, looked up): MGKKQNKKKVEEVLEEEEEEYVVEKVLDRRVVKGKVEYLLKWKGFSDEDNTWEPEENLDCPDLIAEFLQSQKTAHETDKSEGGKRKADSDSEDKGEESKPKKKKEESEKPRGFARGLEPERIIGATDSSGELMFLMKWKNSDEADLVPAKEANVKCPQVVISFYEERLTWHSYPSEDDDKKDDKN
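Compound inhibition of the preformed complex between 50 nM HP1-beta and 50 nM biotinylated H3K9me3 peptide was read by AlphaScreen. Buffer was PBS pH 7.4 with 0.01% Tween-20. Incubations ran 30 min at room temperature, with 10 ug/mL donor/acceptor beads.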
Sfp inh: Sfp phosphopantetheinyl transferase inhibition | Q9F4F7 | Biochemical Sfp PPTase activity, qHTS | Potency, µM, actives largely listed as inhibitors | 3.5% of 310,000 active;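 also: the enzyme is Sfp with the accession as filed and its product quenches rhodamine fluorescence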
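Fluorescence-quenching assay: 15 nM Sfp-PPTase preincubated 15 min at room temperature with compound, then 5 uM rhodamine-CoA and 12.5 uM BHQ-2-labelled YbbR peptide added. Fluorescence (ex 525/em 598 nm) read at start and after 30 min; difference gives rate.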
PLK1 PBD block: PLK1 (human) polo-box domain binding inhibition. P53350. Plk1 PBD binding of FITC phosphopeptide, fluorescence polarization. Potency, µM, most hits filed as inhibitors. 2.8% of 360,000 active; also: series mostly up to about 57 µM; nearly all actives have a fitted effect of over 65% in size
BAZ2B block: inhibitors of human BAZ2B bromodomain; Q9UIF8; AlphaScreen BAZ2B-H3K14Ac peptide displacement; Potency, µM (highest dose often 114 µM), usual class: inhibitors; 4.4% of 360,000 active; AID 504333; also: nearly all actives have a fitted effect of over 60% in size
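In this displacement format the biotinylated H3(5-23) peptide acetylated at Lys14 serves as ligand at 50 nM, with BAZ2B at 50 nM in PBS pH 7.4 containing 0.01% Tween-20. Donor and acceptor beads are 10 ug/mL final.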
JMJD2A Tudor inh: JMJD2A Tudor domain (human) inhibition; 4.4% of 390,000 active; AID 504339; Potency, µM (titrated, usually from 114 µM), actives largely listed as inhibitors; AlphaScreen JMJD2A-Tudor / H3K4me3 peptide binding; also: nearly all actives have a fitted effect of over 50% in size
G9a inh: blocks human histone lysine methyltransferase G9a; 8.8% of 350,000 active; Potency, µM (series often up to 102 µM), most hits filed as inhibitors; Q96KQ7; G9a H3K9 monomethylation, AlphaScreen, 2 h; also: nearly all actives have a fitted effect of over 75% in size
Target sequence (Q96KQ7 913-1193 limits assumed): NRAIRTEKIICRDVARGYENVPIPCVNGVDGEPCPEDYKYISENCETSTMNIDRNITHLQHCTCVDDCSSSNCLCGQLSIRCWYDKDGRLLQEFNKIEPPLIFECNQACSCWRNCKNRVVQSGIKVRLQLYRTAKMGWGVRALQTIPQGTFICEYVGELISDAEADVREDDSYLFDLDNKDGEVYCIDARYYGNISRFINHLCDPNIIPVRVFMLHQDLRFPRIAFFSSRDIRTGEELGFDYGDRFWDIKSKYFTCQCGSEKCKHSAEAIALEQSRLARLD
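G9a (20 nM) was preincubated 15 min with compound, then reacted 2 h at room temperature with 500 nM biotin-H3K9 peptide and 20 µM SAM. Monomethyl-H3K9 detected by AlphaScreen using anti-H3K9me1 antibody.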
A number is an active result; – = inactive; ? = inconclusive; · = no result given; ! = not confirmed by another sample; [ ] = another dose, or the depositor's remark. Compounds with a hit are over-represented: about 12% of the library has one in this group of screens. Calls follow the shape of the dose curve; as a rule, active = well fitted curve in the direction sought with a large enough effect; inconclusive = small, poorly fitted or top-dose-only effect, or another doubt; inactive = no such curve, though single readings can be large; an effect the other way counts as inactive or inconclusive.

SMILES	HP1b binding inh	Sfp inh	PLK1 PBD block	BAZ2B block	JMJD2A Tudor inh	G9a inh
COCCOC(=O)C1=C(C)NC(=O)NC1c1ccc(-c2ccc(F)cc2)o1 (stereo not given)	–	–	–	–	–	50.1µM
Cc1c(C(=O)N2CCN(c3ccc(C(F)(F)F)cn3)CC2)oc2ccccc12	–	–	30µM	–	–[11.4 µM]	–
C/C=C/c1ccc(OCC(=O)Nc2cc(S(=O)(=O)N3CCOCC3)ccc2N2CCCC2)c(OC)c1	–	·	–	–	–	50.1µM
CC(=O)c1ccc(NC(=O)CSc2nc(=O)n(Cc3ccccn3)c3c2CCC3)cc1	–	·	·	–	–	–
O=C(COC(=O)c1ccccn1)c1ccc([N+](=O)[O-])cc1	–	?	–	11µM	25µM	11µM
Cc1ccc(N(CC(=O)NCCc2ccc(Cl)cc2)S(=O)(=O)c2c(C)noc2C)cc1	–	–	–	–	–	–
C=CCC(C)(O)C(=O)OCC (stereo not given)	·	–	·	·	·	·
COCC(=O)Nc1nc(-c2ccc(-c3ccccc3)cc2)cs1	–	–	–	–	–	?
Cc1ccnc2c1ccc1ccccc12	–	–	–	–	–	–
COc1ccc([C@]23Cc4cc(OC)c(OC)cc4C(O2)c2c(cc(C)n(Cc4ccccc4)c2=O)O3)cc1	·	–	·	11.2µM	·	–[2.33 µM]
C/C(=N/NS(=O)(=O)c1cccc([N+](=O)[O-])c1)c1ccncc1	–	–	3µM	?	–	35µM
O=C(O)c1csc(-c2ccc(Cl)cc2)n1	–	–	–	?	–	56µM
CC(=O)NCCNc1ncnc2ccc(-c3cccc(NS(C)(=O)=O)c3)cc12	·	–	·	·	·	–[0.501 µM]
OC(CN1CCCCCC1)CN(c1ccccc1)c1ccccc1 (stereo not given)	–	–	–	–	–	–
CCC(C)N(C(=O)COC(=O)CSc1ccc(C)c(C)c1)C1CCS(=O)(=O)C1 (stereo not given)	–	·	–	–	–	–[12.7 µM]
CC1CCCC(NC(=O)C2CC(=O)N(Cc3ccccc3)C2)C1C (stereo not given)	–	–	–	–	–	·
C=C(C)CNC(=S)Nc1cccc2cnccc12	–	–	–	–	–	–
Cc1cc(C)nc(Nc2n[nH]c(COc3ccccc3)n2)n1	–	–	3.36µM	–	31.6µM	–
CC1Sc2ccc(S(=O)(=O)CCC(=O)NC3CCCC(C)C3C)cc2NC1=O (stereo not given)	–	–	–	–	–	–
CCCc1nn2c(=O)cc(COC(=O)c3cccc(NC(=O)COc4ccc(F)cc4)c3)nc2s1	–	·	·	–	–	–[12.7 µM]
Cc1ccccc1S(=O)(=O)Cc1ccc(C(=O)NC2CC2)o1	–	–	–	–	50µM	–
CCc1nnc2c(N(C)S(=O)(=O)c3ccc(C)cc3)nc3ccccc3n12	–	–	–	–	–	–
C=C1N[C@]2(C(=O)COC(C)=O)[C@@H](C[C@H]3[C@@H]4CCC5=CC(=O)C=C[C@]5(C)[C@H]4[C@@H](O)C[C@@]32C)O1	·	–	·	·	·	–[12.7 µM]
CSc1ccc(NC(=O)C2CCN(c3ncccn3)CC2)cc1	–	·	·	–	–	–
CC(=O)NNC(=O)CN1C(=O)/C(=C/c2ccccc2)SC1=S	–	–	–	–	–	–
SMILES	HP1b binding inh	Sfp inh	PLK1 PBD block	BAZ2B block	JMJD2A Tudor inh	G9a inh
CCCC(=O)Nc1ccc2c(c1)nc1n2CCN(C2CCCCC2)C1	–	–	?	–	?	13µM
COc1cc(-c2noc(-c3ccc(NCCc4ccccc4)c([N+](=O)[O-])c3)n2)cc(OC)c1OC	–	·	·	–	–	–
Cc1cc(C)n2nc(C(=O)OCC(=O)NCc3ccccc3)nc2n1	–	·	–	–	–	–[12.7 µM]
O=C1CC(c2ccco2)Cc2nc(N3CCc4ccccc4C3)ncc21 (stereo not given)	–	25µM	–	?	–	45µM
CN(C(=O)COC(=O)c1ccccc1Cc1ccccc1)c1c(N)n(Cc2ccccc2)c(=O)[nH]c1=O	–	·	–	–	–	50.1µM
Cc1ccc(C)c(-n2c(-c3ccncc3)n[nH]c2=S)c1	–	–	–	–	11µM	16µM
CN1C(=O)C2(c3ccccc31)N(c1cccc(F)c1)C(=O)CS2(=O)=O (stereo not given)	–	·	·	–	–	15.8µM
COc1ccc(NC(=O)COC(=O)CO/N=C(\C)c2ccc3c(c2)OCO3)cc1S(N)(=O)=O	–	·	–	–	–	–
CCOC(=O)c1c(C)[nH]c(C)c1S(=O)(=O)N1CCC(C(=O)N2CCN(c3cccc(C)c3)C(C)C2)CC1 (stereo not given)	–	·	·	79µM	?	–
Cc1ccc(C(=O)ON=C2CCN(S(=O)(=O)c3ccccc3)CC2)cc1	–	–	26.7µM	–	?	–
NC(N)=NCCC[C@H](NC(=O)[C@H](Cc1ccccc1)NC(=O)[C@@H]1CCCN1C(=O)[C@H](CO)NC(=O)[C@H](Cc1ccccc1)NC(=O)CNC(=O)[C@@H]1CCCN1C(=O)[C@@H]1CCCN1C(=O)[C@@H](N)CCCN=C(N)N)C(=O)O	·	–	·	·	·	·
CC1=CC(=NOS(=O)(=O)c2ccc(C)cc2)CC(C)(C)C1	·	·	–	·	·	·
O=C(c1ccc(F)cc1)N1CCCCC(Sc2nnc3ccccn23)C1=O (stereo not given)	–	–	–	–	–	–
COc1ccccc1NC(C)C(=O)N/N=C/c1ccccc1OCc1cccc(Br)c1 (stereo not given)	–	–	–	–	?	50.1µM
Cc1cc(C)n(-c2nnc(C)n2/N=C/c2cc(Br)ccc2OCc2ccccc2)n1	–	28µM	–	–	–	?
CCOc1ccc(Cc2c(C)[nH]c3ccc(C(=O)O)cc3c2=S)cc1	–	56µM	–	–	25µM	13µM
O=C(c1ccc2c(c1)N(Cc1cccc(Cl)c1)C(=O)c1ccccc1S2(=O)=O)N1CCc2ccccc21	–	·	·	–	–	?
CCc1nc2ccc(C(=O)NCc3cccs3)cn2c1N(CCC(C)C)CCN(C)C	·	·	–	·	·	·
O=C1C(Cl)=C(Nc2ccccc2O)C(=O)N1CCc1ccccc1	?	11µM	4.2µM	32µM	50µM	3.2µM
O=[N+]([O-])c1cc(C(F)(F)F)cc([N+](=O)[O-])c1NCCNC(=S)Nc1ccc(Cl)c(Cl)c1	–	–	–	25µM	32µM	·
CCCn1ccnc1SC(C)C(=O)Nc1c(C)n(C)n(-c2ccccc2)c1=O (stereo not given)	–	·	–	–	–	–[2.33 µM]
COc1ccc(/C=C/C(=O)N2CCCc3ccccc32)cc1	–	79µM	–	–	–	?
Cc1ccc(N2C(=O)[C@@H]3[C@H](C2=O)[C@H]2C=CC=NN2[C@@H]3C(=O)Nc2ccc(Cl)cc2)cc1	–	40µM	?	50µM	–	3.2µM
CCN(CC)c1ccc(NC(=O)Nc2ccccc2)cc1	?	–	–	?	?	8.91µM
Cc1cc(C)c2[nH]c(=S)cc(C)c2c1	–	–	?	–	–	3.5µM
CC1(C)CC(=O)C2=C(C1)Nc1ccccc1N(C(=O)C1CC1)C2c1ccco1 (stereo not given)	–	–	9.5µM	–	?	–[12.7 µM]
N#Cc1c(NC(=O)CSc2ccccn2)oc(-c2ccccc2)c1-c1ccccc1	–	–	–	?	–	–
